Measured values taken from PubChem BioAssay AID449768 (Vanderbilt High Throughput Screening Facility, 2010).
Hit rate of the full screen: of about 110,000 compounds, about 1,400 (1.3%) were called active. The entries come from a sample that favours actives as a whole. Values without a mark were called inactive.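 Rule for the calls: active = Z score or B-score, a plate-position-corrected score, falls beyond the plate's 99.7% confidence bounds, in either direction; inactive = both scores lie inside the 99.7% bounds.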

Each compound was assayed against Sodium-dependent dopamine transporter (Homo sapiens) (UniProt Q01959) (assay: modulators of human DAT uptake with cocaine – cell-based, LLC-PK1 hDAT, [14C]-dopamine uptake, MLSMR, cocaine antagonist project, primary screen (AID 449768;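 note: scored against the spread of the other compound wells on the same plate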)). Conditions: LLC-PK1 hDAT cells, [14C]-dopamine uptake with cocaine IC80; at 10 µM; actives deviate in either direction.
Sodium-dependent dopamine transporter (Homo sapiens), sequence (Q01959 whole entry, looked up): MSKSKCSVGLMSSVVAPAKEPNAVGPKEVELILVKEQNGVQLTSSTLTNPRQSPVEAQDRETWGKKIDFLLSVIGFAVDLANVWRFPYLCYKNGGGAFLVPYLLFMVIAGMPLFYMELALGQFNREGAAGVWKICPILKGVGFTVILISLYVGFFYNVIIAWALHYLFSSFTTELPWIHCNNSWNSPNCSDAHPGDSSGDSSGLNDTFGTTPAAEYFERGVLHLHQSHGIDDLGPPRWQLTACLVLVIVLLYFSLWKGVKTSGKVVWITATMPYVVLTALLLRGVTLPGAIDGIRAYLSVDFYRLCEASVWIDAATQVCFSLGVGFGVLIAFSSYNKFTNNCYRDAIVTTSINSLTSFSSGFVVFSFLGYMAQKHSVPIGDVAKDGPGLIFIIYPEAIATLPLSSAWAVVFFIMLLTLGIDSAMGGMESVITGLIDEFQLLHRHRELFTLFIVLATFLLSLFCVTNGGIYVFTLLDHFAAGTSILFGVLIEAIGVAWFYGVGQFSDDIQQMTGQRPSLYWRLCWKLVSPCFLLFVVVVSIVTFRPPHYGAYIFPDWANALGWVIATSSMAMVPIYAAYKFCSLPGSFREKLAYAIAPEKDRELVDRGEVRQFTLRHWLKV

Which B-score does the source give for `Cc1cc(C)n(-c2ccc(Cl)c(C(=O)O)n2)n1` here?
Its B-score is -1.42.

For `O=C(CCCN1C(=O)c2cccc3cccc(c23)C1=O)N1CCN(Cc2ccc3c(c2)OCO3)CC1`, which B-score is on record?
Its B-score is 3.8 (active).

`Cc1cc(C)cc(N(C(C)C(=O)Nc2c(C)n(C)n(-c3ccccc3)c2=O)S(C)(=O)=O)c1` (configuration not stated) was tested. Which B-score did it give?
Its B-score is -0.551.

For `COC(C[C@@H](O)C[C@@H](O)[C@H](C)OCc1ccccc1)OC`, which B-score is on record?
Its B-score is -0.417.

How did the B-score turn out when `CCOC(=O)c1cc2ccccc2nc1C` was run?
Its B-score is 0.593.

With `COC(=O)c1ccc(NC(=O)C23CC4CC(C2)CC(n2cnc(Cl)n2)(C4)C3)cc1` as the compound, how does the B-score read?
The B-score was -1.17.

How did the B-score turn out when `Cc1nc(SCC(=O)N2CC(=O)Nc3ccccc32)c2c(C)c(C)sc2n1` was run?
The B-score was 2.75 (active).

For `CC(=O)Nc1ccc(NC(=O)c2sc3nc4c(c(-c5ccc(C)cc5)c3c2N)CCC4)cc1`, which B-score is on record?
The B-score was -0.372.

`COc1ccc(CN2CC[C@H]3C=CC[C@@H](C(=O)N4CCOCC4)[C@H]3C2=O)cc1OC` was tested. Which B-score did it give?
The B-score was 0.696.

`CCOC(=O)C1=C(C)Nc2sc(C(=O)c3ccc(Br)cc3)c(N)c2C1c1ccc(C(=O)OC)cc1` (configuration not stated) was tested. Which B-score did it give?
Its B-score is 2.41 (active).

Which B-score does the source give for `CCOc1cc(C(=O)N2CCc3cc(OC)c(OC)cc3C2)ccc1OC(F)F` here?
Its B-score is 0.798.

`CCCOc1ccc(C2C(C(=O)c3ccc(C)o3)=C(O)C(=O)N2CCCn2ccnc2)cc1` (configuration not stated) was tested. Which B-score did it give?
Its B-score is 0.735.

With `COC(C[C@@H]1O[C@@H]1C(=O)[C@@H](C)OCc1ccccc1)OC` as the compound, how does the B-score read?
The B-score was -1.68.

Which B-score does the source give for `C=CCC1(C(=O)N(C)Cc2ccccc2)CCN(C(=O)OC(C)(C)C)CC1` here?
Its B-score is 1.32.

How did the B-score turn out when `Cc1ccc(C(=O)Nc2ccccc2C(=O)NC2CCCCC2)cc1S(=O)(=O)N1CCOCC1` was run?
The B-score was -0.00206.

How did the B-score turn out when `CC1=C(N2CCN(c3ncccn3)CC2)CCC1=O` was run?
The B-score was 0.343.

With `Cc1ccc(S(=O)(=O)C(C#N)c2nc3ccccc3nc2N2CCCC2)cc1C` (configuration not stated) as the compound, how does the B-score read?
Its B-score is 1.69.

For `COC(C[C@@H]1O[C@@H]1C(=O)[C@H](C)OCc1ccccc1)OC`, which B-score is on record?
Its B-score is -1.33.

With `COCC(=O)Nc1nnc(COc2ccccc2)s1` as the compound, how does the B-score read?
Its B-score is -0.411.

How did the B-score turn out when `CCO[C@@H]1OC(C(=O)NC2CC2)=C[C@H](C)[C@H]1CCCO` was run?
Its B-score is 0.173.

For `COC(=O)c1ccc(C(=O)OC)c(NC(=S)N2CCCCC2)c1`, which B-score is on record?
Its B-score is 0.301.

How did the B-score turn out when `Cc1c(C(=O)CN2CCOCC2)[nH]c2ccccc12` was run?
The B-score was -1.19.

Which B-score does the source give for `CCC(=O)Nc1cccc(C2=NOC3(C2)C[C@@H](C(N)=O)N(C(=O)c2cc([N+](=O)[O-])cc([N+](=O)[O-])c2C)C3)c1` (some centres not stated) here?
Its B-score is -0.0284.

For `CNC(=O)c1ccc2nc(NC(C)=O)sc2c1`, which B-score is on record?
The B-score was -0.144.

`Cc1ccccc1NC(=O)c1cc(S(=O)(=O)N2CCOCC2)cs1` was tested. Which B-score did it give?
Its B-score is -3.41 (active).

`C=CCOC(=O)C1=C[C@H](c2ccc(Br)cc2)C[C@H](OCCCCO)O1` was tested. Which B-score did it give?
Its B-score is -0.239.

How did the B-score turn out when `C/C=C(/C)C(=O)Nc1cccc(C2=NOC3(C2)C[C@@H](C(N)=O)N(C(=O)C2(C)CC2)C3)c1` (some centres not stated) was run?
The B-score was -0.445.

How did the B-score turn out when `NC(=O)[C@H]1CC2(CC(c3cccc(NC(=O)[C@H]4CCC(=O)N4)c3)=NO2)CN1C(=O)c1ccccc1C(=O)c1ccccc1` (some centres not stated) was run?
Its B-score is -0.797.

With `Cc1ccc(NC(=O)CCN2CCc3ccccc3C2)cc1` as the compound, how does the B-score read?
The B-score was 2.16 (active).

For `CCOC(=O)c1sc(NC(=O)c2ccncc2)nc1C`, which B-score is on record?
Its B-score is 0.297.

`Cc1ccc(Cn2c(NC(=O)c3ccco3)nc3ccccc32)cc1` was tested. Which B-score did it give?
Its B-score is -0.191.

`Cc1ncn(C23CC4CC(CC(O)(C4)C2)C3)n1` was tested. Which B-score did it give?
Its B-score is -8.14 (active).

Which B-score does the source give for `C/C=C(/C)C(=O)O[C@@H]1c2cc3c(c4c2[C@@]2(CO4)C(=O)C(OC)=C(OC)C=C2C[C@@H](C)[C@H]1C)OCO3` here?
The B-score was -0.0544.

How did the B-score turn out when `COC(=O)C(C)n1cnc2c(nnn2-c2cccc(Cl)c2)c1=O` (configuration not stated) was run?
The B-score was -0.668.

How did the B-score turn out when `O=S(=O)(c1cccc(-c2nnc(SC(F)F)n2-c2ccccc2)c1)N1CCCCC1` was run?
Its B-score is -7.23 (active).

How did the B-score turn out when `NC(=O)CC[C@@H]1NC(=O)[C@H](CO)NC(=O)c2cc([N+](=O)[O-])cc(I)c2NCC[C@@H](C(N)=O)NC1=O` was run?
The B-score was -0.848.

`CCOC(=O)c1ccccc1NC(=O)c1c(N)n(C)c(=O)[nH]c1=O` was tested. Which B-score did it give?
The B-score was -0.18.

For `C#CCO[C@@H]1C[C@H](n2cnc3c(=O)[nH]c(NC(=O)C(C)C)nc32)O[C@@H]1CO`, which B-score is on record?
The B-score was 0.438.

How did the B-score turn out when `c1ccc(-n2ncc3c(N4CCCC4)ncnc32)cc1` was run?
The B-score was 0.432.

`C#CCOCCOCCOCCNc1nc(N2CCN(C(=O)[C@H](CCC(=O)O)n3cc(C(N)CO)nn3)CC2)nc(N2CCN(C(=O)[C@H](CCCCN)n3cc(C(N)CC(C)C)nn3)CC2)n1` (some centres not stated) was tested. Which B-score did it give?
The B-score was -0.496.

With `O=C(Cn1cnc2c(nnn2Cc2ccc(F)cc2)c1=O)NCc1ccc2c(c1)OCO2` as the compound, how does the B-score read?
Its B-score is -8.17 (active).

For `COCOc1cc(O)c(C(=O)/C=C/c2ccc(OCOC)c(OCOC)c2)c(OCOC)c1`, which B-score is on record?
Its B-score is -0.154.
